Consider seven compounds from PubChem BioAssay (NCI).

A short description of experiment [1]: NCI Yeast Anticancer Drug Screen. Data for the rad50 strain (AID 155).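 Also: 0% = growth of vehicle-only cultures of the same strain.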 As to conditions: S. cerevisiae rad50 strain growth inhibition, stronger effect = higher value. The method in brief:
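Readout: growth inhibition relative to vehicle-treated cultures. Compound exposure was carried out in a genetically defined yeast strain deficient in DNA damage repair.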

Experiment [2] in a line: NCI Yeast Anticancer Drug Screen. Data for the mec2-1 strain (AID 157). As to conditions: S. cerevisiae mec2-1 strain, stronger effect = higher value. The method, boiled down: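 Readout is yeast growth inhibition, normalised to vehicle-treated controls, in the mec2-1 strain exposed to compound.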
A short description of experiment [3]: NCI Yeast Anticancer Drug Screen. Data for the sgs1 mgt1 strain (AID 161).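 Also: 0% = growth of cultures given vehicle only.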 As to conditions: S. cerevisiae sgs1 mgt1 strain, stronger effect = higher value. The method in brief: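 Yeast cells carrying a defined DNA-repair defect were exposed to test compounds. Growth inhibition was measured relative to vehicle-treated controls.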
The nature of experiment [4]: NCI Yeast Anticancer Drug Screen. Data for the cln2 rad14 strain (AID 165).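 Also: 0% = growth equal to vehicle treated cultures.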 As to conditions: S. cerevisiae cln2 rad14 strain, stronger effect = higher value. The method, boiled down:
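Relative to vehicle controls, growth inhibition of compound-treated cln2 rad14 yeast was recorded.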

Experiment [5] is described as follows: NCI Yeast Anticancer Drug Screen. Data for the bub3 strain (AID 167). As to conditions: S. cerevisiae bub3 mutant strain, stronger effect = higher value. The method, boiled down: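 Readout: yeast growth inhibition, expressed relative to vehicle-only wells. The test organism is a mutant strain from a panel with lesions in DNA repair or checkpoint genes.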
Experiment [6] is described as follows: NCI Yeast Anticancer Drug Screen. Data for the mlh1 rad18 strain (AID 175). As to conditions: S. cerevisiae mlh1 rad18 strain growth inhibition, stronger effect = higher value. The method in brief: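 Test agents were incubated with a yeast strain of defined genotype (DNA damage repair defect). Inhibition of growth was derived by comparison with vehicle-exposed cultures.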

The nature of experiment [7]: NCI Yeast Anticancer Drug Screen. Data for the wt2 strain (AID 169).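 Also: 0% = growth of vehicle-treated yeast cultures.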 As to conditions: S. cerevisiae wt2 strain growth inhibition, stronger effect = higher value. The method, boiled down: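 Values express reduction in yeast growth under compound treatment, referenced to vehicle-treated cells.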
The mark [8] stands for this setting: at 5.0 µM (retest, dose inferred, filed as 0.5).
Where [9] appears, read: at 50.0 µM (retest, dose inferred, filed as 5.0).

Values joined by “and” are separate entries in the source; they are usually repeats but may differ in a detail not shown here. Identical values can stand only once. Compounds without any hit were thinned out: in the full panel of roughly 79,000, 15% have a hit. The source holds several records for some structures; these can differ, active in one and inactive in another. Active and inactive are the calls of the source. Rule as the data show it: active = growth inhibition above about 70%; inactive = the rest.

Consider `CCC[CH2][Pb]([Cl])([CH2]CCC)[CH2]CCC`, for which the growth inhibition was 99% (active) in experiment [1] (setting [8]); 98% (active) in experiment [1] (setting [9]); 88% (active) in experiment [1] (at 50.0 µM); 100% (active) in experiment [2] (setting [8]); 99% (active) in experiment [2] (setting [9]); 92% (active) in experiment [2] (at 50.0 µM). Also, the growth inhibition in experiment [3] (setting [8]) was 100% (active); in experiment [3] (setting [9]) it was 99% (active); in experiment [3] (at 50.0 µM), 92.2% (active); in experiment [4] (setting [8]), 98% (active); in experiment [4] (setting [9]) it was 98% (active); in experiment [4] (at 50.0 µM), 91.2% (active). Also, the growth inhibition is 100% (active) in experiment [5] (setting [8]); 98% (active) in experiment [5] (setting [9]); 89.9% (active) in experiment [5] (at 50.0 µM); 99% (active) in experiment [6] (setting [8]); 98% (active) in experiment [6] (setting [9]).
For the compound `N=P(c1ccccc1)(c1ccccc1)c1ccccc1` (tested in a mixture with another compound), the growth inhibition in experiment [1] (setting [8]) is 10% (inactive); in experiment [1] (setting [9]), 32% (inactive); in experiment [1] (at 50.0 µM), 62.2% (inactive); in experiment [2] (setting [8]) it was 6% (inactive); in experiment [2] (setting [9]) it was 25% (inactive); in experiment [2] (at 50.0 µM), 17.3% (inactive). Further, the growth inhibition in experiment [3] (setting [8]) is 14% (inactive); in experiment [3] (setting [9]), 32% (inactive); in experiment [3] (at 50.0 µM) it was 44.1% (inactive); in experiment [4] (setting [8]), -3% (inactive); in experiment [4] (setting [9]), 10% (inactive); in experiment [4] (at 50.0 µM) it was 25.4% (inactive). Besides, the growth inhibition in experiment [5] (setting [8]) was -1% (inactive); in experiment [5] (setting [9]) it was 29% (inactive); in experiment [5] (at 50.0 µM) it was 19.1% (inactive); in experiment [6] (setting [8]), 6% (inactive); in experiment [6] (setting [9]), 27% (inactive); in experiment [6] (at 50.0 µM), 59.9% (inactive).
Take `O=C1C2CCN(CC2)C1CN1CCOCC1` (stereo not given): the growth inhibition in experiment [1] (setting [8]) was 15% (inactive); in experiment [1] (setting [9]) it was 22% (inactive); in experiment [1] (at 50.0 µM), 88.3% (active); in experiment [2] (setting [8]) it was 22% (inactive); in experiment [2] (setting [9]), -8% (inactive); in experiment [2] (at 50.0 µM), 90.8% (active). Further, the growth inhibition is 3% (inactive) in experiment [3] (setting [8]); 8% (inactive) in experiment [3] (setting [9]); 87.2% (active) in experiment [3] (at 50.0 µM); 10% (inactive) in experiment [4] (setting [8]); 11% (inactive) in experiment [4] (setting [9]); 19.2% (inactive) in experiment [4] (at 50.0 µM). For the same compound, the growth inhibition in experiment [5] (setting [8]) is -1% (inactive); in experiment [5] (setting [9]), 2% (inactive); in experiment [5] (at 50.0 µM), 89.1% (active); in experiment [6] (setting [8]), 10% (inactive); in experiment [6] (setting [9]), 16% (inactive).
On to `CNC(Cc1ccccc1)c1ccc(OC)c(OC)c1` (stereo not given), for which the growth inhibition is 69% (inactive) in experiment [1] (setting [8]); 95% (active) in experiment [1] (setting [9]); -2.25% (inactive) in experiment [1] (at 50.0 µM); 79% (active) in experiment [2] (setting [8]); 97% (active) in experiment [2] (setting [9]); 4.05% (inactive) in experiment [2] (at 50.0 µM). Also, the growth inhibition in experiment [3] (setting [8]) is -31% (inactive); in experiment [3] (setting [9]), 14% (inactive); in experiment [3] (at 50.0 µM) it was 18.7% (inactive); in experiment [4] (setting [8]), 18% (inactive); in experiment [4] (setting [9]), 13% (inactive); in experiment [4] (at 50.0 µM) it was -15.6% (inactive). The growth inhibition in experiment [5] (setting [8]) was 21% (inactive); in experiment [5] (setting [9]) it was 28% (inactive); in experiment [5] (at 50.0 µM), 14.3% (inactive); in experiment [7] (at 1.2 µM), -20% (inactive); in experiment [7] (at 3.7 µM) it was -14% (inactive); in experiment [7] (at 11.0 µM) it was -26% (inactive). In addition, the growth inhibition in experiment [7] (at 33.0 µM) is -13% (inactive); in experiment [7] (at 100.0 µM), -25% (inactive); in experiment [6] (setting [8]), 57% (inactive); in experiment [6] (setting [9]), 98% (active); in experiment [6] (at 50.0 µM), 7.3% (inactive).
Consider `CC(=O)[O-].O=C([CH-]C(=O)c1ccccc1)c1ccccc1.O=C([CH-]C(=O)c1ccccc1)c1ccccc1.[Sm+3]`, for which the growth inhibition in experiment [1] (at 1.2 µM) was 9% (inactive); in experiment [1] (at 3.7 µM) it was -5% (inactive); in experiment [1] (setting [8]), 55% (inactive); in experiment [1] (at 11.0 µM), 79% (active); in experiment [1] (at 33.0 µM), 96% (active); in experiment [1] (setting [9]), 55% (inactive). In addition, the growth inhibition in experiment [1] (at 50.0 µM) is 90.8% (active); in experiment [1] (at 100.0 µM), 98% (active); in experiment [2] (at 1.2 µM), -2% (inactive); in experiment [2] (at 3.7 µM), 5% (inactive); in experiment [2] (setting [8]) it was 42% (inactive); in experiment [2] (at 11.0 µM), 47% (inactive). Moreover, the growth inhibition is 97% (active) in experiment [2] (at 33.0 µM); 42% (inactive) in experiment [2] (setting [9]); 93% (active) in experiment [2] (at 50.0 µM); 98% (active) in experiment [2] (at 100.0 µM); 50% (inactive) in experiment [3] (setting [8]); 50% (inactive) in experiment [3] (setting [9]). Further, the growth inhibition was 92.8% (active) in experiment [3] (at 50.0 µM); 16% (inactive) in experiment [5] (at 1.2 µM); 19% (inactive) in experiment [5] (at 3.7 µM); 52% (inactive) in experiment [5] (setting [8]); 84% (active) in experiment [5] (at 11.0 µM); 97% (active) in experiment [5] (at 33.0 µM). Moreover, the growth inhibition in experiment [5] (setting [9]) was 52% (inactive); in experiment [5] (at 50.0 µM), 90.8% (active); in experiment [5] (at 100.0 µM) it was 98% (active); in experiment [6] (setting [8]), 44% (inactive); in experiment [6] (setting [9]), 44% (inactive); in experiment [6] (at 50.0 µM), 90.2% (active).
For `O=C(O)c1ccccc1.[Ag]`, the growth inhibition in experiment [1] (at 1.2 µM) was 95% (active); in experiment [1] (at 3.7 µM) it was 101% (active); in experiment [1] (setting [8]), 97% (active) and 58% (inactive); in experiment [1] (at 11.0 µM) it was 99% (active); in experiment [1] (at 33.0 µM) it was 99% (active); in experiment [1] (setting [9]) it was 99% (active) and 98% (active). Further, the growth inhibition in experiment [1] (at 50.0 µM) was 90.8% (active) and 91.2% (active); in experiment [1] (at 100.0 µM), 99% (active); in experiment [2] (at 1.2 µM) it was 89% (active); in experiment [2] (at 3.7 µM), 101% (active); in experiment [2] (setting [8]), 95% (active) and 60% (inactive); in experiment [2] (at 11.0 µM), 99% (active). Also, the growth inhibition in experiment [2] (at 33.0 µM) is 99% (active); in experiment [2] (setting [9]), 99% (active); in experiment [2] (at 50.0 µM), 93.2% (active) and 93% (active); in experiment [2] (at 100.0 µM), 99% (active); in experiment [3] (setting [8]), 99% (active) and -5% (inactive); in experiment [3] (setting [9]) it was 98% (active) and 99% (active). Besides, the growth inhibition is 93.1% (active) and 93.5% (active) in experiment [3] (at 50.0 µM); 36% (inactive) and 39% (inactive) in experiment [4] (setting [8]); 97% (active) and 100% (active) in experiment [4] (setting [9]); 91.6% (active) and 91.4% (active) in experiment [4] (at 50.0 µM); 93% (active) in experiment [5] (at 1.2 µM); 101% (active) in experiment [5] (at 3.7 µM). The growth inhibition in experiment [5] (setting [8]) was 100% (active) and -1% (inactive); in experiment [5] (at 11.0 µM) it was 99% (active); in experiment [5] (at 33.0 µM), 99% (active); in experiment [5] (setting [9]) it was 98% (active) and 99% (active); in experiment [5] (at 50.0 µM), 91.5% (active); in experiment [5] (at 100.0 µM), 99% (active). Besides, the growth inhibition in experiment [6] (setting [8]) is 99% (active) and 40% (inactive); in experiment [6] (setting [9]), 99% (active) and 100% (active); in experiment [6] (at 50.0 µM), 90.8% (active) and 91.3% (active).
On to `c1ccc2c(NCCCCCCNc3c4ccccc4nc4ccccc34)c3ccccc3nc2c1`, for which the growth inhibition in experiment [1] (setting [8]) was 68% (inactive); in experiment [1] (setting [9]), 89% (active); in experiment [1] (at 50.0 µM) it was 75.4% (active); in experiment [2] (setting [8]), 43% (inactive); in experiment [2] (setting [9]) it was 80% (active); in experiment [2] (at 50.0 µM) it was 73.5% (active). The growth inhibition is 54% (inactive) in experiment [3] (setting [8]); 83% (active) in experiment [3] (setting [9]); 61.5% (inactive) in experiment [3] (at 50.0 µM); 20% (inactive) in experiment [4] (setting [8]); 57% (inactive) in experiment [4] (setting [9]); 8.4% (inactive) in experiment [4] (at 50.0 µM). In addition, the growth inhibition in experiment [5] (setting [8]) is 56% (inactive); in experiment [5] (setting [9]) it was 88% (active); in experiment [5] (at 50.0 µM) it was 73.1% (active); in experiment [6] (setting [8]) it was 61% (inactive); in experiment [6] (setting [9]), 83% (active).
